In assay [1] the target is Myc proto-oncogene protein (Homo sapiens) (UniProt P01106). The assay is described as follows: ATG_Myc_CIS: Attagene CIS-FACTORIAL HepG2 Assay for human Myelocytomatosis (Myc) Proto-Oncogene Transcription Factor (AID 2282990). To be noted: HepG2, Attagene cis-reporter transcription factor activity; actives raise or lower the signal. In short, it runs like this: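 HepG2 cells transiently transfected with multiple cis-promoter-driven reporter transcription units, so endogenous TF activity is read. After 24 h compound exposure, reporter mRNA was quantified by RT-PCR, 6-FAM labelling, HpaI digestion and capillary electrophoresis; bidirectional fit versus DMSO.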

Assay [2] is described as follows: ATG_NF_kB_CIS: Attagene CIS-FACTORIAL HepG2 Assay for human Nuclear Factor Kappa B (NF-kB) (AID 2282991). To be noted: HepG2 Attagene cis-factorial NF-kB reporter mRNA; actives raise or lower the signal. In short, it runs like this: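 Read-out: reporter transcript levels quantified by RT-PCR plus capillary electrophoresis of 6-FAM-labelled, HpaI-cut fragments. Transfected HepG2 cells, 24 h compound exposure, endogenous NF-kB-driven cis element; gain or loss scored versus DMSO.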

A short description of assay [3]: ATG_Oct_MLP_CIS: Attagene CIS-FACTORIAL HepG2 Assay for human Octamer-Binding Transcription Factor (Oct) (AID 2282993). To be noted: HepG2 Attagene cis-factorial Oct reporter, mRNA; actives raise or lower the signal. In short, it runs like this:
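Multiplexed cis-reporter assay in human liver HepG2 cells, 24 h incubation. Reporter RNA amplified and labelled, then resolved by capillary electrophoresis; DMSO serves as negative control and baseline.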

Assay [4] deals with Cellular tumor antigen p53 (Homo sapiens) (UniProt P04637). Briefly: ATG_p53_CIS: Attagene CIS-FACTORIAL HepG2 Assay for human p53 Transcription Factor (AID 2282994). The note with it: HepG2 p53 cis-element reporter, Attagene mRNA; actives raise or lower the signal. In short, it runs like this:
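In HepG2 cells, reporter transcription units under cis-regulatory promoters were transiently introduced. Following 24 h treatment, RNA was processed to labelled, digested cDNA fragments read by capillary electrophoresis; fitting was bidirectional versus DMSO.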

Assay [5] addresses human Peroxisome Proliferator-activated Receptor alpha (PPARa), PPARA (gene 5465) (UniProt Q07869). The assay is described as follows: ATG_PPARa_TRANS: Attagene TRANS-FACTORIAL HepG2 Assay for human Peroxisome Proliferator-activated Receptor alpha (PPARa) (AID 2283001; active = hit-call score of the fitted dose curve at least 0.9, where 1 is the maximum). In short, it runs like this:
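Exposure: 24 h, transiently transfected HepG2 cells. Endpoint: GAL4-UAS reporter mRNA, RT-PCR with capillary electrophoresis fluorescence. Baseline: DMSO; increases fitted.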

For assay [6], the target named is human RAR-related Orphan Receptor beta (RORb), RORB (gene 6096) (UniProt Q92753). Briefly: ATG_RORb_TRANS: Attagene TRANS-FACTORIAL HepG2 Assay for human RAR-related Orphan Receptor beta (RORb) (AID 2283010; active = hit-call score of the fitted dose curve at least 0.9, where 1 is the maximum). A digest of the protocol:
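Multiplexed transcription-factor reporter assay: HepG2 cells transiently carrying NR-Gal4/GAL4-UAS constructs, 24 h treatment, mRNA quantified by RT-PCR plus capillary electrophoresis fluorescence; activity scored as induction over DMSO.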

Assay [7] concerns the target human RAR-related Orphan Receptor gamma (RORg), RORC (gene 6097) (UniProt P51449). Briefly: ATG_RORg_TRANS: Attagene TRANS-FACTORIAL HepG2 Assay for human RAR-related Orphan Receptor gamma (RORg) (AID 2283011; active = hit-call score of the fitted dose curve at least 0.9, where 1 is the maximum). A digest of the protocol:
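Reporter transcripts from a transfected RORg-GAL4 chimera in HepG2 cells were quantified 24 h after dosing by RT-PCR, 6-FAM labelling, HpaI digestion and capillary electrophoresis; increases over DMSO baseline were fitted.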

The target in assay [8] is Nuclear receptor subfamily 1 group I member 2 (Homo sapiens) (UniProt O75469). The assay is described as follows: ATG_PXR_TRANS: Attagene TRANS-FACTORIAL HepG2 Assay for human Pregnane X Receptor (PXR) (AID 2283008; active = hit-call score of the fitted dose curve at least 0.9, where 1 is the maximum). A digest of the protocol: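 Multiplexed TRANS reporter panel in HepG2; this component tracks PXR-Gal4-driven reporter mRNA after 24 h dosing, measured by RT-PCR with capillary electrophoresis fluorescence, fitted against DMSO.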

Assay [9] concerns the target human Retinoic Acid Receptor gamma (RARg), RARG (gene 5916) (UniProt P13631). Briefly: ATG_RARg_TRANS: Attagene TRANS-FACTORIAL HepG2 Assay for human Retinoic Acid Receptor gamma (RARg) (AID 2283009; active = hit-call score of the fitted dose curve at least 0.9, where 1 is the maximum). In short, it runs like this: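 Gain-of-signal relative to DMSO is reported from fluorescent capillary electrophoresis of RT-PCR reporter products. These came from HepG2 cells expressing transfected RARg-GAL4 chimeras with UAS reporters, harvested 24 h after dosing.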

Assay [10] in a line: BSK_3C_TissueFactor: BioMAP Diversity Plus: 3C Assay for Tissue Factor Biomarker Activity (AID 2282997). To be noted: BioMAP 3C HUVEC, tissue factor biomarker readout; actives raise or lower the signal. A digest of the protocol: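 Tissue factor on primary human umbilical vein endothelium was read by ELISA 24 h after dosing, gain or loss relative to DMSO. Cytotoxicity ran alongside via SRB (0.1%, TCA-fixed, 560 nm).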

Assay [11] in a line: BSK_3C_uPAR: BioMAP Diversity Plus: 3C Assay for Urokinase-type plasminogen activator receptor (uPAR) Biomarker Activity (AID 2282998). To be noted: BioMAP 3C HUVEC, uPAR biomarker ELISA; actives raise or lower the signal. In short, it runs like this:
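Dose primary human umbilical vein endothelial cells, incubate 24 h, measure cell-surface uPAR by ELISA, then fit the signal in both directions against the DMSO negative control.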
(In general: An ELISA detects its analyte on a solid surface through an enzyme-linked reagent.)

Assay [12] can be described thus: BSK_3C_VCAM1: BioMAP Diversity Plus: 3C Assay for Vascular cell adhesion molecule 1 (VCAM1) Biomarker Activity (AID 2282999). The note with it: BioMAP 3C HUVEC, VCAM1 ELISA, cytokine-stimulated; actives raise or lower the signal. In short, it runs like this: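 Vascular primary endothelium (human umbilical vein) was exposed to chemicals and assayed 24 h later. VCAM-1 levels came from ELISA, with DMSO serving as baseline for bidirectional fitting.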

Assay [13] is described as follows: BSK_4H_Eotaxin3: BioMAP Diversity Plus: 4H Assay for Eotaxin 3 Biomarker Activity (AID 2283000).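 As to outcome: CCL26 protein level quantified by ELISA in parallel with SRB cytotoxicity check.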 The note with it: primary human endothelial cells (HUVEC); actives raise or lower the signal. A digest of the protocol: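 Human umbilical vein endothelial cells (BSK_4H system) dosed with test chemical; Eotaxin-3 (CCL26) measured by ELISA 24 h after dosing. Bidirectional curve fitting relative to DMSO negative control as baseline.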

For assay [14], the target named is human Peroxisome Proliferator-activated Receptor delta (PPARd), PPARD (gene 5467) (UniProt Q03181). Briefly: ATG_PPARd_TRANS: Attagene TRANS-FACTORIAL HepG2 Assay for human Peroxisome Proliferator-activated Receptor delta (PPARd) (AID 2283002; active = hit-call score of the fitted dose curve at least 0.9, where 1 is the maximum). In short, it runs like this:
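HepG2 cells transiently transfected with multiplexed GAL4-UAS reporter units and exogenous chimeric NR-Gal4 proteins; 24 h compound exposure. Reporter mRNA measured by RT-PCR, 6-FAM labelling, HpaI digestion and capillary electrophoresis; gain of signal versus DMSO.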

Read-out in assay [15]: Intercellular Adhesion Molecule 1 (ICAM1), ICAM1 (gene 3383)
The assay is described as follows: BSK_3C_ICAM1: BioMAP Diversity Plus: 3C Assay for Intercellular Adhesion Molecule 1 (ICAM1) Biomarker Activity (AID 2283003). The note with it: primary human endothelial cells (HUVEC); actives raise or lower the signal. A digest of the protocol: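 Using DMSO as baseline, bidirectional curve fitting was applied to ICAM-1 ELISA signals from HUVEC in the 3C system, measured 24 h after compound addition.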

Assay [16] addresses human Retinoic Acid Receptor beta (RARb), RARB (gene 5915) (UniProt P10826). The assay is described as follows: ATG_RARb_TRANS: Attagene TRANS-FACTORIAL HepG2 Assay for human Retinoic Acid Receptor beta (AID 2283004; active = hit-call score of the fitted dose curve at least 0.9, where 1 is the maximum). A digest of the protocol: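 Induction of reporter mRNA from a chimeric RARb-Gal4 construct was measured by RT-PCR, FAM labelling, HpaI digestion and capillary electrophoresis. Measurements followed 24 h compound treatment of transiently transfected human HepG2 liver cells, with DMSO as baseline.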

Assay [17] concerns the target Retinoic acid receptor alpha (Homo sapiens) (UniProt P10276). The assay is described as follows: ATG_RARa_TRANS: Attagene TRANS-FACTORIAL HepG2 Assay for human Retinoic Acid Receptor alpha (RARa) (AID 2283005; active = hit-call score of the fitted dose curve at least 0.9, where 1 is the maximum). In short, it runs like this: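 HepG2 cells transiently transfected with multiple reporter units expressing chimeric RARα-GAL4 fusion, with GAL4-UAS-driven reporters. After 24 h compound exposure, reporter mRNA induction quantified by RT-PCR and capillary electrophoresis with fluorescent labeling; gain-of-signal fitted relative to DMSO control.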

Assay [18] can be described thus: BSK_3C_Proliferation: Cell Proliferation Assessment in the BioMAP Diversity Plus: 3C Assay (AID 2283006).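 As to AC50: potency may reflect either rise or fall in cell number versus DMSO.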 The note with it: primary human endothelial cells (HUVEC). A digest of the protocol: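 Measured here: sulforhodamine B (0.1%) staining of TCA-fixed sub-confluent umbilical vein endothelial cultures 48 h post-dosing, absorbance 560 nm. DMSO served as negative control and baseline; both signal gain and loss were modelled.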

Assay [19] deals with Peroxisome proliferator-activated receptor gamma (Homo sapiens) (UniProt P37231). Briefly: ATG_PPARg_TRANS: Attagene TRANS-FACTORIAL HepG2 Assay for human Peroxisome Proliferator-activated Receptor-gamma (PPARg) (AID 2283007; active = hit-call score of the fitted dose curve at least 0.9, where 1 is the maximum). A digest of the protocol: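 Read-out: reporter mRNA induction, detected by fluorescence after RT-PCR and capillary electrophoresis. Transiently transfected human HepG2 liver cells carrying a chimeric NR-Gal4 construct were dosed for 24 h; activity was fitted upward relative to DMSO.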

The nature of assay [20]: ATG_NRF2_ARE_CIS: Attagene CIS-FACTORIAL HepG2 Assay for human Nuclear Factor Erythroid 2 Related Factor 2 (NFR2) response to Antioxidant Response Elements (ARE) (AID 2282992). The note with it: HepG2 Attagene ARE/NRF2 reporter, transcription factor activity; actives raise or lower the signal. A digest of the protocol: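 Using transiently transfected HepG2 cells exposed for 24 h, reporter mRNA levels were determined by RT-PCR with fluorescent primer extension and capillary electrophoresis, analysed for gain or loss of signal against DMSO.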

Inconclusive results are not listed. Activity calls are given as the source filed them. The calls were made as follows, unless noted: active = hit-call score of the fitted dose curve at least 0.9, where 1 is the maximum; inactive = score below 0.9.

The values below come from PubChem BioAssay (EPA / NIEHS).

human Retinoic Acid Receptor gamma (RARg), RARG (gene 5916), sequence (P13631 whole entry, looked up, the tested form may be a part): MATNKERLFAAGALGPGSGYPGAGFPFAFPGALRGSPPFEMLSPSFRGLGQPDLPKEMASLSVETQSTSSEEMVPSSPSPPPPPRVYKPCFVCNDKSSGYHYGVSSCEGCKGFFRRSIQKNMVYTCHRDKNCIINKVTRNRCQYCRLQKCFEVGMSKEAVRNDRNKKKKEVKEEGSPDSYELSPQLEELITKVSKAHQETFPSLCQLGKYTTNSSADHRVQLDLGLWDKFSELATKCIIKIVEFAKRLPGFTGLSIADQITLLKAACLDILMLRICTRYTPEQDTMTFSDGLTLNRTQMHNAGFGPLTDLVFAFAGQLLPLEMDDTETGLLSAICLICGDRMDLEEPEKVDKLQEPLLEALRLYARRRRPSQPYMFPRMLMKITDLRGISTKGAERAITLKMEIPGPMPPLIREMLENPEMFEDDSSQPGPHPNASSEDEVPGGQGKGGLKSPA
Peroxisome proliferator-activated receptor gamma (Homo sapiens), sequence (P37231 whole entry, looked up, the tested form may be a part): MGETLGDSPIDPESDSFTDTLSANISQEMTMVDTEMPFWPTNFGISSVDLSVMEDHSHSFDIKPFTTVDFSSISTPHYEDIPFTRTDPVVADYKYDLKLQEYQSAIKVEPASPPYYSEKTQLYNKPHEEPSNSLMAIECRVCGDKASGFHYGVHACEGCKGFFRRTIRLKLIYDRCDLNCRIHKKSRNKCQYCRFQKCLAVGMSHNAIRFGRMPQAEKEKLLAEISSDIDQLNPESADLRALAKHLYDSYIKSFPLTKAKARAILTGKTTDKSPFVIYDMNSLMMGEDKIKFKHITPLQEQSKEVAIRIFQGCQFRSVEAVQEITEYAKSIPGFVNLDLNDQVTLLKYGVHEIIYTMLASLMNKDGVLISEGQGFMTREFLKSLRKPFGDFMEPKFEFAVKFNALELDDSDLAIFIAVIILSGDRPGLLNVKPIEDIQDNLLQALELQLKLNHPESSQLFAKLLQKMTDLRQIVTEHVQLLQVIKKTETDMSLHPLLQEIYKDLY
human Retinoic Acid Receptor beta (RARb), RARB (gene 5915), sequence (P10826 whole entry, looked up, the tested form may be a part): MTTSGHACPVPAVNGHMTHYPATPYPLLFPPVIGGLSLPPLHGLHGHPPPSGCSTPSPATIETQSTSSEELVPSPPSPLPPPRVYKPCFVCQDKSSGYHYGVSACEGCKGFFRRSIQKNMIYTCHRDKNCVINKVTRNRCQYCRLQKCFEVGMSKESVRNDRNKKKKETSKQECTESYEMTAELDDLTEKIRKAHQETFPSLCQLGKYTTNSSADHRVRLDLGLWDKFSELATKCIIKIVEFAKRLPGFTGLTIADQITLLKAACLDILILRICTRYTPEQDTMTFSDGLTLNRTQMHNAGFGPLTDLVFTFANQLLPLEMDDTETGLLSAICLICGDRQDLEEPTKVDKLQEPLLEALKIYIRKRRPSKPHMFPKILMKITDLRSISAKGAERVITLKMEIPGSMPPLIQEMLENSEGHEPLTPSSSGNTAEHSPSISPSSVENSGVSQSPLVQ
human RAR-related Orphan Receptor gamma (RORg), RORC (gene 6097), sequence (P51449 whole entry, looked up, the tested form may be a part): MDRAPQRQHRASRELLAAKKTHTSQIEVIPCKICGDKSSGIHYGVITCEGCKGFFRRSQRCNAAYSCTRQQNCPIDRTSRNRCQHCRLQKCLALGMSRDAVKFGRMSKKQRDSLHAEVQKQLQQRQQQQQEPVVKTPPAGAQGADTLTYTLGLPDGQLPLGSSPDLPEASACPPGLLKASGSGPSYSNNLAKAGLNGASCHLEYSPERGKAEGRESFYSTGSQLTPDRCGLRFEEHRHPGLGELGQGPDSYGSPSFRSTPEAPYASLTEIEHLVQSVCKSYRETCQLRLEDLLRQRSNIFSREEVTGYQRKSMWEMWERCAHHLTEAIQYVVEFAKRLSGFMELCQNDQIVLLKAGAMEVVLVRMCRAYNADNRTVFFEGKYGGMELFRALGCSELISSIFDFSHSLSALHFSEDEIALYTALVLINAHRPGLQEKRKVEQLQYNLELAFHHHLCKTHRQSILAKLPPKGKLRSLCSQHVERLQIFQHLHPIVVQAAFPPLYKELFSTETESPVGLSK
Retinoic acid receptor alpha (Homo sapiens), sequence (P10276 whole entry, looked up, the tested form may be a part): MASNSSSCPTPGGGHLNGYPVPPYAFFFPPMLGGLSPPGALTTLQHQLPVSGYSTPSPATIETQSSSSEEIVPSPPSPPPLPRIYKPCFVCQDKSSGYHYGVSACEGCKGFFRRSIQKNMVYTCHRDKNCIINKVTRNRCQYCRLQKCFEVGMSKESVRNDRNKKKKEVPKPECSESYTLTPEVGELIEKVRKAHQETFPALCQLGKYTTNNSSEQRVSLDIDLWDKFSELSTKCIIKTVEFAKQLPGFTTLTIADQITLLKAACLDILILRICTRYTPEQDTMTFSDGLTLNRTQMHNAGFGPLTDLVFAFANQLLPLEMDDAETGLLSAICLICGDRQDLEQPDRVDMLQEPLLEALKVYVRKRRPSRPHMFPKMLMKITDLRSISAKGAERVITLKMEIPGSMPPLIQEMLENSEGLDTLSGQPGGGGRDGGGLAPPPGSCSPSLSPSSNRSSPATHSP
Nuclear receptor subfamily 1 group I member 2 (Homo sapiens), sequence (O75469 whole entry, looked up, the tested form may be a part): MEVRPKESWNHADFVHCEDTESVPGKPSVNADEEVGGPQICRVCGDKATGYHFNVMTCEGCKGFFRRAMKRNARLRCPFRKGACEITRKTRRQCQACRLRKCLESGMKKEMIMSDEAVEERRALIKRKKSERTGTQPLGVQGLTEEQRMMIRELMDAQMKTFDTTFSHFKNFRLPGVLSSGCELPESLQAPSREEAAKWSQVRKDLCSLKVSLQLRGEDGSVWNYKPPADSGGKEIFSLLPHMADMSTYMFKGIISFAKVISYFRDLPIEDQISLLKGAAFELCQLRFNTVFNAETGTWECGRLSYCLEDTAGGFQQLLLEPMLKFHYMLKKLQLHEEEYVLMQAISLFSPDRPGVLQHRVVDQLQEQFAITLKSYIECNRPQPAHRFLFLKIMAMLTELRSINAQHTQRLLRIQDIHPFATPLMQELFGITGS
human RAR-related Orphan Receptor beta (RORb), RORB (gene 6096), sequence (Q92753 whole entry, looked up, the tested form may be a part): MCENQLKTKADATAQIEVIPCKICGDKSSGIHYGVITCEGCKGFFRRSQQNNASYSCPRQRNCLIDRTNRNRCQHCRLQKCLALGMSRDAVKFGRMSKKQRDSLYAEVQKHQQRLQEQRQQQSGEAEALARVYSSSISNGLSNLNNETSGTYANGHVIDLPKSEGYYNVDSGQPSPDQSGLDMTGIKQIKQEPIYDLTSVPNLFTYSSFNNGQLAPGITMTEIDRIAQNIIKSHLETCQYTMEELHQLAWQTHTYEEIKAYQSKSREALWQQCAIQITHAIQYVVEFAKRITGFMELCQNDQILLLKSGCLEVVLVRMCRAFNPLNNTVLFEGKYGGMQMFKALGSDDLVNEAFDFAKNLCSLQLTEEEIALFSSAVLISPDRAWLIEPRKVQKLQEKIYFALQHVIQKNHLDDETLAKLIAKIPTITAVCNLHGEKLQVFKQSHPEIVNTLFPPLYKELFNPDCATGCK
Myc proto-oncogene protein (Homo sapiens), sequence (P01106 whole entry, looked up): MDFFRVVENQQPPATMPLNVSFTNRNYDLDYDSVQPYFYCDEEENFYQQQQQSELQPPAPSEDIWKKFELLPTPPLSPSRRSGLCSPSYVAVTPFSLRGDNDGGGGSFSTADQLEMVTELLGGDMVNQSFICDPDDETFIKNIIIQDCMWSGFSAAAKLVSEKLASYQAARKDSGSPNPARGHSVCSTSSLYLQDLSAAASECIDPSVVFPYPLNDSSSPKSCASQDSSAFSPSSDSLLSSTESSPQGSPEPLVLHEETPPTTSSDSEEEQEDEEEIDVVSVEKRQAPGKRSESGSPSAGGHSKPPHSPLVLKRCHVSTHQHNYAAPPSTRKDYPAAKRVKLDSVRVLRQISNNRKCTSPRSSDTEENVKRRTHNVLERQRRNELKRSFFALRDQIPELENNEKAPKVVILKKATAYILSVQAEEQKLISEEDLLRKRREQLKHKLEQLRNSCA
human Peroxisome Proliferator-activated Receptor delta (PPARd), PPARD (gene 5467), sequence (Q03181 whole entry, looked up, the tested form may be a part): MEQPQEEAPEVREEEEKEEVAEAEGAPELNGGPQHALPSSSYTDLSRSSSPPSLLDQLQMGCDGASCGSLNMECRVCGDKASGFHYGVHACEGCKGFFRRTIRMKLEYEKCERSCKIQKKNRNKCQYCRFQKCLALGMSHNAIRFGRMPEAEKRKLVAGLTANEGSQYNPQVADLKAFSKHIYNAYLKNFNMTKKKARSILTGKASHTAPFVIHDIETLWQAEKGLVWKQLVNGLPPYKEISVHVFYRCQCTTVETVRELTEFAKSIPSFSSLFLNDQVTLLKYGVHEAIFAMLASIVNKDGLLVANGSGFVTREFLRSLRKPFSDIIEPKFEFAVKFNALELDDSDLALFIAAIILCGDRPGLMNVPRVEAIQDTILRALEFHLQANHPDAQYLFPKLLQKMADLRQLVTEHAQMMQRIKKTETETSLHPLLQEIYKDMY
Cellular tumor antigen p53 (Homo sapiens), sequence (P04637 whole entry, looked up, the tested form may be a part): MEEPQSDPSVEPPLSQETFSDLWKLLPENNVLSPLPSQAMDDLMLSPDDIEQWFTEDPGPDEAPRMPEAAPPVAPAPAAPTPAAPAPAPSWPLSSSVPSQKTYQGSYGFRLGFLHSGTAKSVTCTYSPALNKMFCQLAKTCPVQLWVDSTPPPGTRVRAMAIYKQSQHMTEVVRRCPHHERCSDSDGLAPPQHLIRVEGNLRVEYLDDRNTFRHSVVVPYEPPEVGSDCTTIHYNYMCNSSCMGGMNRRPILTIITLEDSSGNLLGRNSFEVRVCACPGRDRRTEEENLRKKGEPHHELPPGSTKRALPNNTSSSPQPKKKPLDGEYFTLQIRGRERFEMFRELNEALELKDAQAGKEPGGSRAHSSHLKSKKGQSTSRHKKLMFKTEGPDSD

For the compound `ON=C1CCCCC1`, the compound was classed as inactive in [1], in assay [2], in assay [3], in assay [4], in assay [5] and in assay [6]. Also, the compound was classed as inactive in assay [7].

In the case of `O=CCc1ccccc1`, the compound was classed as inactive in [1], in assay [2], in assay [3], in [4], in assay [9] and in assay [6]. The call in assay [7] was inactive. Besides, in assay [8], the AC50 – broadly, the concentration giving half of the maximal activity seen – was 13.1 µM (active).

For the compound `CC(=O)c1c(C)c([N+](=O)[O-])c(C(C)(C)C)c([N+](=O)[O-])c1C`, the compound was classed as inactive in assay [1], in [2], in [3], in assay [4], in assay [10] and in assay [11]. In addition, the outcome in assay [12], in [13], in [14], in assay [15], in assay [16] and in assay [17] was inactive. Moreover, the outcome in [18], in [19] and in assay [9] was inactive.

With `CCCCCc1ccco1`, the compound was called inactive in [1], in assay [3], in assay [4] and in assay [14]. Besides, the values for the AC50 in [2], in assay [19] and in [8] were 54.2 µM (active), 4.11 µM (active) and 2.75 µM (active), respectively.

For the compound `CCCCCCCCCCCCCC(=O)OCC(O)CO` (stereo not drawn), the compound was classed as inactive in assay [1], in assay [2], in assay [3], in assay [4], in assay [5] and in assay [14]. Further, the compound was called inactive in assay [16], in assay [17], in assay [9] and in [7].

With `Cc1ccc(S(N)(=O)=O)cc1`, the compound was called inactive in [1], in [2], in assay [3], in assay [4], in [16] and in assay [17]. Besides, the outcome in assay [8] and in assay [9] was inactive.

As for `CC1=C(Br)C(=O)C(Br)=C/C1=C(/c1ccccc1S(=O)(=O)O)c1cc(Br)c(O)c(Br)c1C`, the outcome in assay [1], in assay [2], in assay [3], in assay [14], in assay [16] and in assay [19] was inactive. Moreover, the compound was called inactive in assay [9]. In assay [8], the AC50 was 29.6 µM (active).

For the compound `CCC1(c2ccccc2)C(=O)NCNC1=O`, the result in assay [1], in [2] and in assay [4] was inactive.

In the case of `COc1ccc(CCN2CCC(Nc3nc4ccccc4n3Cc3ccc(F)cc3)CC2)cc1`, the compound was classed as inactive in assay [1], in [2], in assay [3], in [4], in assay [10] and in assay [12]. For the same compound, the result in [15], in assay [16], in [17], in assay [8], in [9] and in assay [6] was inactive. Further, the results for the AC50 in [11], in assay [13] and in [18] were 5 µM (active), 5 µM (active) and 6.51 µM (active), respectively.

Regarding `CCOc1ccccc1O`, the outcome in assay [1], in [2], in assay [3], in assay [4], in assay [17] and in [19] was inactive. Also, the compound was classed as inactive in [8] and in assay [6].

With `CC(Oc1cc(Cl)ccc1Cl)C(=O)O` (stereo not drawn), the compound was called inactive in assay [1], in assay [2], in assay [20], in [4], in assay [5] and in assay [14]. Further, the result in assay [19], in assay [8] and in [7] was inactive.

For the compound `C=C1CC[C@H](O)C/C1=C/C=C1\CCC[C@]2(C)[C@@H]([C@H](C)/C=C/[C@H](C)C(C)C)CC[C@@H]12`, the outcome in assay [1], in assay [4] and in [19] was inactive. Further, the AC50 was 44.5 µM (active) in assay [2] and 27 µM (active) in assay [20].
